Screening results deposited in PubChem by National Center for Advancing Translational Sciences (NCATS).
Only some compounds are listed: those with a hit (about 4.2% of all), similar ones and a draw of the others.
Sfp PPTase inh – qHTS Assay for Inhibitors of Bacillus subtilis Sfp phosphopantetheinyl transferase (PPTase); AID 1490, 2009; actives 3.5% (n = 310,000); Potency, µM, inactives show largest response in the series, negative = inhibition, hits mostly inhibitors; Biochemical Sfp PPTase activity, qHTS;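 note: the enzyme is Sfp with the accession as filed and its product quenches rhodamine fluorescence; 0% = enzyme reaction without inhibitor and -100% = no enzyme wells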
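Compounds were incubated with enzyme (final 15 nM) for 15 min at room temperature before substrate addition started the reaction. Fluorescence at 525 nm excitation, 598 nm emission was recorded immediately and after 30 minutes.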
VDR inhibitor – Inhibitors of the vitamin D receptor (VDR): qHTS; VDR-SRC2-3 peptide fluorescence polarization, 2 h; Potency, µM, inactives show max response, negative = inhibition, usual class: inhibitors; actives 0.93% (n = 400,000); AID 504847, 2011
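VDR–SRC2-3 interaction, FP format. Cmpds 23 nl via pintool, brief spin, 2 h ambient incubation.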
PLK1 PBD inh – qHTS for Inhibitors of PLK1-PDB (polo-like kinase 1 - polo-box domain): Primary Screen | Potency, µM, inactives show max response, negative = inhibition, usual class: inhibitors | actives 2.8% (n = 360,000) | Plk1 PBD binding of FITC phosphopeptide, fluorescence polarization; note: series mostly up to about 57 µM; nearly all actives have a fitted effect of over 65% in size
12-LOX inh – Primary qHTS assay for inhibitors of human arachidonate 12S-lipoxygenase (ALOX12): Round 2. AID 1671190, 2021. Potency, µM (doses to about 108 µM), without a hit: top-dose activity change, negative = inhibition, most hits filed as inhibitors. Polyunsaturated fatty acid lipoxygenase ALOX12 (Homo sapiens), P18054. purified 12hLO, xylenol orange hydroperoxide absorbance. actives 1.1% (n = 580,000)
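Purified human 12hLO at 150 nM in 25 mM Hepes, 0.01% Triton X-100, pH 7.0, preincubated 15 min at room temperature with compound. Reaction started with 40 uM arachidonic acid, 30 min at room temperature. Hydroperoxide measured by Fe-xylenol orange, 573/405 nm absorbance ratio.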
An asterisk follows results filed as active; ? = inconclusive; / = no result shown. Calls come from the whole dose curve; as a rule, active = well fitted curve in the direction sought with a large enough effect; inconclusive = small, poorly fitted or top-dose-only effect, or another doubt; inactive = no such curve, though single readings can be large; an effect the other way counts as inactive or inconclusive. Unless noted, % is set by controls: 0 for no effect and ±100 for the full control effect; potency is the fitted concentration of half-maximal effect.

SMILES | Sfp PPTase inh | VDR inhibitor | PLK1 PBD inh | 12-LOX inh
CC(/C=C1\SC(=S)N(NS(=O)(=O)c2ccccc2)C1=O)=C\c1ccccc1 | 2% | ? | 0% | ?
CCCCc1ccc(NC(=S)N2CCN(C(=O)OCC)CC2)cc1 | 13% | 13% | -17% | 19%
CCOc1ccc2nc(NC(=O)c3ccoc3C)sc2c1 | 89µM* | 8% | -16% | 76%
Cc1c(C(=O)Nc2ccccc2)cn2c(nc3ccccc32)c1C#N | 1% | -23% | -4% | -27%
O=C(OCn1ncc(Cl)c(Cl)c1=O)c1ccc(C(F)(F)F)cc1 | 0% | 20µM* | -21% | -1%
COCCCn1c(Cc2csc(Nc3ccccc3)n2)nnc1SCC(N)=O | 32µM* | 8% | ? | -10%
CC(C)CNS(=O)(=O)c1ccc(CCC(=O)NCc2ccco2)cc1 | 40µM* | -16% | -23% | 0%
Cc1cccc(Cn2c(SCc3ccc(C(=O)NC4CCCC4)cc3)nc3ccncc32)c1 | / | -3% | / | -14%
NC1CC(c2cc(N3CCCN(C(=O)c4ccoc4)CC3)ncn2)C1 (centres undefined) | / | / | / | 11%
O=C(NCc1ccco1)c1cccc(Br)c1 | 71µM* | -12% | -5% | 13%
Cc1ccc(Nc2nnc(-c3ccc4c(c3)OCO4)o2)c(C)c1 | 50µM* | ? | 21µM* | ?
Cc1cc(C)nc(SCC(=O)c2ccc([N+](=O)[O-])cc2)n1 | 45µM* | -28% | 21µM* | ?
Nn1c(Cc2ccc(F)cc2)n[nH]c1=S | -29% | 4% | 19µM* | ?
COc1ccccc1CNCCS(=O)(=O)NCc1ccccc1OC | / | -8% | -11% | 32%
CSc1ccc(/C=N/Nc2ccc(Cl)c(Cl)c2)cc1 | / | / | / | 2µM*
COc1cccc(-c2noc(Cn3nc(C)c([N+](=O)[O-])c3C)n2)c1 | 35µM* | -28% | 19µM* | 7%
Cc1ccc(C(=O)N2CCC(c3nn(-c4ccc(F)cc4)c(=O)[nH]3)CC2)cc1 | / | / | / | -14%
N#Cc1ccccc1NC(=S)NC(=O)c1cccnc1 | 50µM* | -12% | 12µM* | ?
CCCCCCC(=O)N(O)C1CC(=O)N(c2ccc(Cl)cc2)C1=O (centres undefined) | 25µM* | ? | ? | 1.3µM*
Cc1ccc(NC(=O)/C(=C/c2ccccc2)c2ccccc2)c(C)c1 | / | / | / | -17%
COCCn1nnnc1C(c1ccccc1OC)N1CCN(c2ccccc2F)CC1 (centres undefined) | 15% | 10% | -7% | ?
N[C@@H](Cn1cc(F)c(=O)[nH]c1=O)C(=O)O | 56µM* | 0% | / | ?
CC(=O)Nc1ccc(-c2nnc(SCC(=O)c3ccc4c(c3)Cc3ccccc3-4)n2C)cc1 | 89µM* | 50µM* | -18% | ?
O=C(CSc1nc2ccccc2s1)CSc1nc2ccccc2s1 | ? | 20% | -6% | -2%
Nc1nc2c(ncn2C2CCCC2)c(=O)[nH]1 | / | -3% | 1% | -6%
SMILES | Sfp PPTase inh | VDR inhibitor | PLK1 PBD inh | 12-LOX inh
O=C(NCCc1cccnc1)c1cc(COc2ccc(F)cc2F)on1 | -5% | 0% | -1% | -14%
CN1CCN(C(=O)CCNC(=O)Cn2cnc3ccccc3c2=O)CC1 | 22% | -16% | -13% | -4%
C(=C\c1ccccc1)/CSc1nnc(-c2ccccn2)n1Cc1ccco1 | 32µM* | -14% | -10% | -9%
Cc1ccc(CNC(=O)C2(CC(C)C)C=CCN2C(=O)c2ccccc2)o1 (centres undefined) | 40µM* | / | / | /
CN1CCN(S(=O)(=O)c2ccc(NC(=O)COc3ccccc3)cc2)CC1 | 8% | -8% | -10% | -8%
COc1ccc(Nc2nc3ccc(C)cc3n3cnnc23)cc1Cl | -4% | / | / | ?
CC(C)c1cccc(OCCn2c(-c3ccc(Cl)cc3)nc3ccccc3c2=O)c1 | / | -10% | / | -25%
O=C(CSc1ccccn1)N1CCN(c2cccc(Cl)c2)CC1 | 50µM* | ? | 12µM* | -9%
Fc1ccc2nc(Nc3ccccc3)sc2c1 | 12% | -10% | -10% | -1%
CCN(CC)C(=O)CCc1nnc(Cc2cccc(C(F)(F)F)c2)o1 | 1% | ? | ? | 2%
